This is part of a sample that, as a whole, favours compounds with a hit. Of some 83,000 tested, about 20% had one in any assay.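 In brief: 96-well plates, 48 h treatment, single concentration, percent growth endpoint.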 Values without a mark were called inactive. Active and inactive are the calls of the source. Rule for the calls: active = growth percent below 10; inactive = the rest.
Tests used:
Experiment in all cases: NCI-60 one-dose screen, 48 h (100 = growth as untreated, 0 = no growth, -100 = all killed)
Settings in all cases: 10 µM unless noted
[1] = system: NCI-H23 lung
[2] = system: NCI-H226 lung
[3] = system: NCI-H322M lung
[4] = system: HOP-62 NSCLC
[5] = system: NCI-H460 lung
[6] = system: HOP-92 NSCLC
[7] = system: NCI-H522 lung
[8] = system: A549/ATCC NSCLC
[9] = system: 786-0 renal
[10] = system: COLO 205 colon

Structure (SMILES) | growth [1] | growth [2] | growth [3] | growth [4] | growth [5] | growth [6] | growth [7] | growth [8] | growth [9] | growth [10]
COc1ccc(-n2cc(-c3ccc(Cl)c(Cl)c3)[nH]c2=O)cc1OC | 94.8% | 97.5% | 75.9% | 97.3% | 107% | 75% | 85.2% | 89.6% | 59.5% | 109%
COC(=O)c1ccc(NC(=O)CSc2nc(-c3ccc(F)cc3)nc3ccccc23)cc1 | 81.7% | 87.4% | 89.5% | 75.5% | 60.7% | 77.7% | 76.9% | 86.1% | 105% | 93.8%
NC(=O)c1ccc2nc3c(n2c1)C(=O)C(=O)c1ccccc1-3 | -38.3% (active) | -49.7% (active) | -98.2% (active) | -87.8% (active) | -50.7% (active) | -80.9% (active) | -48.9% (active) | -43.1% (active) | -99.4% (active) | -69% (active)
CSc1cccc(NC(=O)Nc2nc3c(C)cccc3s2)c1 | 90.2% | 83.2% | 102% | 87.4% | 97.6% | 86.6% | 77.6% | 95.1% | 96.2% | 120%
CC(=O)c1ccc(NC(=O)CSc2nnc(-c3cc(-c4ccc(Cl)cc4)nc4ccccc34)o2)cc1 | 61% | 96.4% | 97.8% | 80.6% | 46% | 94.2% | 60.9% | 76.7% | 63.5% | 96.6%
O=C1C(Cl)=C(Nc2ccc3c(c2NC2=C(Cl)C(=O)c4ccccc4C2=O)C(=O)c2ccccc2C3=O)C(=O)c2ccccc21 | -3.56% (active) | 36.9% | 46.9% | 39.5% | 10.4% | 61.4% | 12.4% | -31.8% (active) | 48.5% | 21.1%
c1ccc2c3c([nH]c2c1)C(c1ccc(C2NCCc4c2[nH]c2ccccc42)cc1)NCC3 (stereo not given) | 72.4% | 77.1% | -1.54% (active) | -70.3% (active) | -71.6% (active) | 20.8% | -72.4% (active) | -85.1% (active) | -68.1% (active) | -81.5% (active)
C#C[C@@]1(O)[C@@H](CO)O[C@@H](n2ccc3c(N)ncnc32)[C@@H]1O | -20.7% (active) | -54.4% (active) | 14.5% | 4.56% (active) | 0.612% (active) | -15.8% (active) | -18.4% (active) | -19.4% (active) | 4.14% (active) | -55.2% (active)
O=C(CSC(=S)N1CCCCC1)Nc1ccccc1 | 97.4% | 94.5% | 101% | 100% | 104% | 99.6% | 82.3% | 87.9% | 97% | 112%
Cc1nc(C)c(C)nc1C | 102% | 104% | 103% | 100% | 109% | 103% | 84.6% | 86.6% | 96.9% | 119%
COc1ccc(C(=O)c2cc(F)c(F)c(OC)c2F)cc1OC(=O)CCl | 58.3% | 105% | 75.8% | 39% | 20.5% | 52.9% | 30.6% | 53.8% | 89.6% | 108%
CCOC(=O)NCCc1nc2c([nH]1)c(=O)n(C)c(=O)n2C | 93.7% | 105% | 103% | 115% | 106% | 93.5% | 92.5% | 104% | 102% | 109%
Cc1ccc2nc3nc4ccc[nH]c4cc3c2c1 | 65.1% | 78.4% | 72.5% | 76.4% | 53.8% | 121% | 90.1% | 97.6% | 108% | 82.1%
CCn1cc(C(=O)O)c(=O)c2cc(F)c(N3CCN(CC(=O)Nc4ccc(/C(C)=N/OC)cc4)CC3)cc21 | 90.6% | 97.9% | 80.2% | 88.8% | 104% | 84.8% | 84.8% | 95.8% | 91.7% | 102%
O=c1[nH]c2ccccc2cc1-c1nc2ccncc2[nH]1 | 85% | 79.6% | 110% | 101% | 62.4% | 64.3% | 90.7% | 90.4% | 88.6% | 83.3%
CCCCCOC(=O)c1ccccc1O | 112% | 97.8% | 101% | 85.4% | 108% | 88% | 87.4% | 96.2% | 94.4% | 120%
O=C1C(Cl)=C(NCCCN(CCCNC2=C(Cl)C(=O)c3ccccc3C2=O)C2=C(Cl)C(=O)c3ccccc3C2=O)C(=O)c2ccccc21 | -13.5% (active) | 88.1% | 61.5% | 102% | 39.2% | 87.9% | 73.8% | 45.6% | 90.5% | -13.8% (active)
O=CN1N=C(c2ccc(Cl)cc2)CC1c1cccc(Nc2ccnc3cc(C(F)(F)F)ccc23)c1 (stereo not given) | 50.6% | 61.9% | 82.4% | 67.1% | 57.9% | 66.3% | 57% | 61.4% | 81.5% | 60.1%
COc1ccc(Cc2nc(C#N)c(N3CCN(c4ccc(F)cc4)CC3)o2)cc1 | 86.3% | 74.1% | 99.5% | 95.8% | 104% | 88.2% | 73.6% | 92.1% | 91.1% | 103%
C=C1C(=O)O[C@H]2[C@H]1CC/C(COC(=O)n1ccnc1)=C\CC[C@@]1(C)O[C@@H]21 | 91.1% | 92.4% | 113% | 92.5% | 104% | 94.4% | 31.9% | 93% | 102% | 64.6%
COCCOCCOCc1n(Cc2ccc3ccccc3c2)c2ccccc2[n+]1Cc1ccc2ccccc2c1 | 5.56% (active) | 17.2% | 40.5% | 17.2% | 10.3% | -32.1% (active) | -16.6% (active) | 33.1% | 23.6% | -60.7% (active)
O=C(CCCC(=O)Nc1ccc(-n2nnc3cc(Cl)c(Cl)cc32)cc1)Nc1ccc(-n2nnc3cc(Cl)c(Cl)cc32)cc1 | 40.2% | 49.9% | 59.9% | 28% | 14.9% | 77.6% | 37.4% | 34% | 49.6% | 72.2%
CC(C)NS(=O)(=O)c1cccc(-c2ccc3c4c(n(CCCN(C)C)c(=O)c3c2)-c2ccccc2C4=O)c1 | 98.6% | 92.9% | 104% | 101% | 28.5% | 114% | 86.7% | 83.5% | 33.8% | 98.9%
COc1ccc(Nc2cc(NC(=O)CNc3cc(OC)c(Cl)c(OC)c3Cl)ncn2)cc1 | 90.2% | 68.5% | 88% | 83.1% | 89.3% | 74.3% | 65.5% | 71.1% | 88.1% | 89.5%
Cc1ccc(C2=N[C@H]3CCC[C@@H]3N(c3ccccc3)C(C(Cl)Cl)=N2)cc1 | 95.5% | 107% | 93.3% | 111% | 110% | 107% | 93% | 98.4% | 98.3% | 98.8%
COC(=O)c1ccc2c(c1)n(Cc1ccc3ccccc3c1)c[n+]2Cc1ccc2ccccc2c1 | 34.6% | 61.3% | 57.2% | 63.8% | 28.6% | -10.7% (active) | 26.3% | 75% | 70.3% | 3.66% (active)
CC(=O)c1ccc(NC(=O)CSc2nnc(-c3cc(-c4ccc(C)cc4)nc4ccccc34)o2)cc1 | 27.6% | 58.7% | 86.5% | 17.6% | 10.5% | 66.9% | 23.2% | 48.9% | 3.06% (active) | 77.4%

Reference: PubChem BioAssay (NCI)
